Only a selection was taken, and hits are over-represented in it overall.
Shiga toxin inh – A qHTS for Small Molecule Inhibitors of Shiga Toxin. Vero cells, Shiga toxin protein synthesis inhibition reporter. 290,000 compounds, 9.2% hits. inhibition, % at 38.7 µM; in the data active = inhibition mostly above about 28%, no sharp cut-off; inactive = mostly below about 43%; note: 0% is about no effect
NS1 inh – qHTS Assay for Inhibitors of Influenza NS1 Protein Function; Potency, µM (top dose mostly 46.1 µM), without a hit: top-dose activity, positive = more growth; 270,000 compounds, 0.4% hits; calls by dose curve; note: potency is the fitted concentration of half-maximal effect; actives are rising curves; nearly all actives have a fitted effect of over 50% in size
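Read-out: OD600 growth recovery of NS1-expressing budding yeast. Cells grown overnight at 30C in -URA glucose medium, washed, resuspended and diluted 1:100 in 2% galactose assay medium, pH 6.0. Same strain lacking NS1 served as positive control.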
CHX counter – Cycloheximide Counterscreen for Small Molecule Inhibitors of Shiga Toxin; cell reporter, cycloheximide protein synthesis inhibition counterscreen; max response, %; 300,000 compounds, 12% hits; AID 2314, 2010; in the data active = max response mostly above about 13%, no sharp cut-off; inactive = mostly below about 14%; note: read at 38.3 µM for the half of the compounds with a filed dose; 0% is about no effect
AmpC detergent – qHTS Inhibitors of AmpC Beta-Lactamase (assay with detergent) | P00811 | AmpC hydrolysis of nitrocefin, absorbance 480 nm, 0.01% Triton | Potency, µM (titrated, usually from 114 µM), for the others: top-dose activity change, negative = inhibition, most hits filed as inhibitors | 370,000 compounds, 0.041% hits;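 note: potency is the fitted concentration of half-maximal effect; 0% = no-compound wells and -100% = no-enzyme wells; nearly all actives have a fitted effect of over 25% in size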
Target sequence (P00811 whole entry, looked up): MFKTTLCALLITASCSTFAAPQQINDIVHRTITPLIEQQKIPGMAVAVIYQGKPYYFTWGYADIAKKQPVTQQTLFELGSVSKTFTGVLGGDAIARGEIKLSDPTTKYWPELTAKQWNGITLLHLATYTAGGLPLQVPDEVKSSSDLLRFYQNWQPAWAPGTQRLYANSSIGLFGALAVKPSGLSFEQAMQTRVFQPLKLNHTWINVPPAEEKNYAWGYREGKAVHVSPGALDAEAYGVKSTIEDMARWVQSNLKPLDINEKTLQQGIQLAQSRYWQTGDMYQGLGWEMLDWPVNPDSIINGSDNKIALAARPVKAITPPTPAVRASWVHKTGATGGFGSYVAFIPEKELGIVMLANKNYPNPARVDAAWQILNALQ
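20 mM phosphate pH 7.0 + 0.01% (detergent screen) or 0.0001% Triton X-100; 5.3 nM AmpC reagent; cpd preinc 15 min RT; nitrocefin (800 uM stock) to start; A480 q20 s × 4 min; Activity was normalised to no-enzyme and no-compound control wells.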
AmpC inh no detg – qHTS Inhibitors of AmpC Beta-Lactamase (assay without detergent) | P00811 | AmpC nitrocefin hydrolysis, absorbance 480 nm, 0.0001% Triton | Potency, µM (series often up to 57.1 µM), without a hit: at the highest dose activity change, negative = inhibition, usual class: inhibitors | 330,000 compounds, 0.52% hits | AID 485341, 2010;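 note: potency is the fitted concentration of half-maximal effect; plate controls were no compound for no effect and no enzyme for full effect; nearly all actives have a fitted effect of over 20% in size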
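AmpC (5.3 nM in the dispensed reagent) in 20 mM phosphate pH 7.0 with 0.01% (detergent screen) or 0.0001% Triton X-100 was preincubated with compounds for 15 min at room temperature. Nitrocefin was then added from an 800 uM solution, and hydrolysis was followed at 480 nm.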
* = called active by the depositor; ? = inconclusive; . = no result given. Unless noted, calls come from the whole dose curve; as a rule, active = well fitted curve in the direction sought with a large enough effect; inconclusive = small, poorly fitted or top-dose-only effect, or another doubt; inactive = no such curve, though single readings can be large; an effect the other way counts as inactive or inconclusive.

SMILES	Shiga toxin inh	NS1 inh	CHX counter	AmpC detergent	AmpC inh no detg
N#CC(C#N)=Cc1ccc(C=C(C#N)C#N)cc1	27	-39%	20*	6%	-30%
Cn1c(CO)cnc1SCC(=O)c1ccc(Cl)cc1	31	.	18	?	-21%
Cc1ccc2oc3c(c(=O)c2c1)C(c1ccc(OCC(N)=O)cc1)N(Cc1ccc2c(c1)OCO2)C3=O (stereo unspecified)	.	.	.	-8%	.
COc1ccc(C)cc1NC(=O)COCc1cc(-c2ccc(F)cc2)on1	.	.	.	17%	.
COc1ccc(N2CCN(C(=O)CSc3ccccc3N)CC2)cc1	-3	11%	12*	2%	7%
O=C(CCOc1ccccc1)Nc1cccc([N+](=O)[O-])c1	50*	.	20*	5%	-34%
CCC(=O)NC(=S)Nc1ccc(S(=O)(=O)NC2CCCCC2)cc1	-8	-14%	8	10%	13µM*
COc1ccc(CN2CSC(=S)N(Cc3ccc(OC)cc3)C2)cc1	-4	-68%	-2	0%	-33%
COCCNC(=O)c1ccc2c(c1)NC(=O)C(CS(=O)(=O)Cc1ccc(F)cc1Cl)N2 (stereo unspecified)	.	.	.	5%	.
O=C(Nc1cccc(Cl)c1)c1cc2c(=O)[nH]c3ccccc3c2s1	.	.	.	-5%	.
CC(C)(C)OC(=O)N1CCC[C@H]1C(=O)Nc1ccc(S(=O)(=O)C(F)F)cc1	-23	-2%	-1	3%	-19%
COc1ccc(-c2nn(C)c3sc(C(=O)Nc4cc(OC)c(OC)c(OC)c4)cc23)cc1OC	.	.	.	-3%	.
Oc1ccc(N=Nc2ccccc2)cc1	73*	-42%	36*	1%	-28%
COC(=O)[C@@H]1C[C@H]1[C@@H](NC(=O)c1ccccc1)c1ccccc1	-6	-18%	-3	?	-10%
CCN(C(=O)Cn1c(=O)oc2cc(S(=O)(=O)N3CCCCC3)ccc21)c1ccccc1	.	.	.	0%	.
O=C(N1CCOCC1)C1(c2ccccc2)CCNCC1	.	-3%	.	.	.
Cc1cccc(OCC(=O)Nc2nccs2)c1C	67*	-25%	67*	?	-34%
Cc1ccc(/C(=N/Nc2nc3ccccc3s2)C2=C(O)c3ccccc3C2=O)cc1	44*	.	19	-14%	-23%
CCOc1ccc(-n2c(N)c(C(=O)N3CCN(C)CC3)sc2=S)cc1	-6	4%	-4	-4%	2%
O=C(/C=C/c1ccco1)c1cccnc1	-4	10%	5	-10%	-15%
O=C(Nc1ccccc1F)C1COc2ccccc2O1 (stereo unspecified)	43*	-13%	33*	?	-32%
NC(=O)c1c(NC(=O)c2ccc(F)cc2)sc2c1CCC2	45*	-8%	53*	-13%	-33%
CCOC(=O)[C@H]1[C@H]2COc3ccc(Br)cc3[C@@H]2N2C(=O)c3ccc(Cl)cc3NC(=O)[C@@]12C	.	.	.	?	-20%
CCc1ccc(Oc2cc(Cl)nc(N)n2)cc1	65*	4%	50*	-3%	-6%
COc1cccc(C(=O)Nc2ccc(C(F)(F)F)n(C)c2=O)c1	50*	-5%	35*	-11%	-5%
SMILES	Shiga toxin inh	NS1 inh	CHX counter	AmpC detergent	AmpC inh no detg
COC(=O)c1c(NC(=O)COc2ccc(OC)cc2)sc2c1CCC(C)C2 (stereo unspecified)	.	.	.	19%	.
COc1ccc(CCNC(=O)CSc2nc3[nH]ncc3c(=O)[nH]2)cc1OC	19	.	-6	8%	-11%
CN(CC(=O)Nc1ccc(Cl)cc1)Cc1cc(=O)n2ccsc2n1	-14	.	5	1%	-4%
Cc1ccnc(NC(=O)C2CC(=O)N(c3ccc4c(c3)OCCO4)C2)c1 (stereo unspecified)	92*	-4%	34*	-5%	-5%
CC(=O)OCC(=O)c1c[nH]c2ccccc12	19	0%	13	-11%	-12%
CCCCc1ccc(Nc2ncnc3nc[nH]c23)cc1	28	-63%	23*	?	-15%
CCOC(=O)c1sc(Nc2nc3c(OC)cccc3s2)cc1C	108*	-6%	53*	-2%	-25%
O=C(Cc1ccccc1)Nc1sc2c(c1C(=O)Nc1ccc(Br)cc1)CCCC2	-3	.	-5	15%	.
CCC(C)NC(=O)Cn1c(=O)n(-c2ccc(OC)c(OC)c2)c(=O)c2ccccc21 (stereo unspecified)	.	.	.	3%	.
COc1cc(/C=N/NC(=O)CCC(=O)Nc2ccc(C)cc2)ccc1O	-11	.	3	5%	-10%
